# Lassa entry inh – Lassa virus entry inhibition. Potency, µM (titrated, usually from 37.9 µM), for the others: at the top dose activity change, negative = inhibition, hits mostly inhibitors. AID 540256. Lassa virus pseudotype entry inhibition, cell reporter. hit rate 1.2% among 300,000; calls by dose curve; tested in HEK293 cells; further: potency means the concentration at half of the fitted maximal effect; on the % scale 0 is the no-effect control and ±100 the full control effect; nearly all actives have a fitted effect of over 50% in size
# SARS PLP yeast – inhibitors of SARS-CoV papain-like protease in yeast | S. cerevisiae expressing SARS-CoV PLpro, growth rescue | Potency, µM (titrated, usually from 32.9 µM), for inactives: top-dose activity, positive = growth rescue, actives largely listed as activators | hit rate 0.19% among 330,000 | AID 485353; calls by dose curve; further: potency means the concentration at half of the fitted maximal effect; 0% is about no effect; nearly all actives have a fitted effect of over 55% in size
# HCV inh – blocks hepatitis C virus | Huh7.5.1 HCVcc-Cre infection, luciferase reporter, 44 h | Potency, µM (series often up to 41.8 µM), for inactives: top-dose activity change, negative = inhibition, usual class: inhibitors | hit rate 3.4% among 340,000 | AID 651820; active means well fitted inhibition curve with a large enough effect; inconclusive means small, poorly fitted or top-dose-only effect, or another doubt; inactive means no such curve, though single readings can be large or run the other way; further: potency means the concentration at half of the fitted maximal effect; on the % scale 0 is the no-effect control and ±100 the full control effect
#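 Antiviral activity was scored by luciferase reporter output from cells infected with HCVcc-Cre (~0.5 moi) in presence of compound, 44 h infection period, cells seeded 1,000/well 4 h prior.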
# MARV entry inh – blocks Marburg virus binding to or entry into cells; Marburg virus pseudotyped entry inhibition, cell reporter; hit rate 1.8% among 300,000; Potency, µM (titrated, usually from 37.8 µM), for inactives: at the highest dose activity change, negative = inhibition, actives largely listed as inhibitors; calls by dose curve; tested in HEK293 cells; further: potency means the concentration at half of the fitted maximal effect; on the % scale 0 is the no-effect control and ±100 the full control effect
# HCMV inh – blocks human cytomegalovirus replication; HFF cells, HCMV-luciferase reporter, 72 h; active compounds read low; activity change, negative = inhibition, % at 57.5 µM; hit rate 4.5% among 410,000; in the data active means activity change below about -60%; inconclusive means no clear call, values can overlap the other calls; inactive means above about -39%; further: on the % scale 0 is the no-effect control and ±100 the full control effect
#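 Screen run at 2 compound doses on HFFs infected with reporter HCMV, MOI 1 PFU/cell. Luciferase activity from cell lysates at 72 h post infection gave inhibition relative to buffer-only and Salinomycin wells.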
# FMDV inh – blocks foot and mouth disease virus; FMDV antiviral cell-based qHTS; Potency, µM (series often up to 57.9 µM), inactives show at the highest dose activity change, negative = inhibition, most hits filed as inhibitors; hit rate 1.2% among 410,000; AID 1159524; calls by dose curve; tested in HEK293T cells; further: read-out not given here; potency means the concentration at half of the fitted maximal effect; on the % scale 0 is the no-effect control and ±100 the full control effect; nearly all actives have a fitted effect of over 45% in size
# * = called active by the depositor; ? = inconclusive; · = no result given; [ ] = remark or other dose. The list is not random: actives were taken first. Their share in the collection is about 8%.
SMILES,Lassa entry inh,SARS PLP yeast,HCV inh,MARV entry inh,HCMV inh,FMDV inh
CC(=O)OCC(=O)Nc1ccc([N+](=O)[O-])cc1Cl,27%[46.1 µM],2%,13%,?,-13,-8%
CCOC(=O)c1c(C)n(-c2ccc(C)cc2)c2ccc(O)c(CN(C)C)c12,?,0%,-7%,?,-88*,-17%
Cc1cc(C)nc(N(C#N)Cc2ccc(Cl)cc2)n1,1%,0%,5%,2%[46.1 µM],-62*,7%
CCCCCC(=O)N/N=C(\C)c1ccccn1,?,0%,?,7.1µM*,-99*,26%
COc1ccc(OCC(NS(=O)(=O)c2ccc(-n3cnnn3)cc2)C(C)C)cc1 (stereo not drawn),·,3%,40µM*,·,-5,-18%
Cc1cc2c(n1-c1ccc(C(=O)NCCc3ccc(Cl)cc3)cc1)CCC(C)C2 (stereo not drawn),-16%[46.1 µM],·,·,·,-28,-23%
O=C(NC12CC3CC(CC(C3)C1)C2)c1ccc(-c2cccc(Cl)c2)o1,-21%,-53%,?,-25%,-63*,29%
Cc1ccc(C(=O)NCC#N)cc1,-14%,1%,17%,?,-4,-1%
Cc1cccc(NC(=O)CSc2nc3ccccc3nc2N2CC(C)OC(C)C2)c1 (stereo not drawn),·,-4%,11µM*,·,-11,0%
COC(=O)N/N=C/c1ccc(OS(=O)(=O)c2ccc(C)cc2)c(OC)c1,7.9µM*,-2%,0%,6%[46.1 µM],-35,-4%
COc1cc2c(cc1NC(=O)CSc1ccc(Cl)cc1)oc1ccccc12,5%,23%,10µM*,0%,-27,3%
Cc1cc(N2C(=O)C(=O)/C(=C(/O)c3ccccc3)[C@H]2c2cccs2)no1,·,·,·,21%,·,·
C[C@@]12CC[C@H]3[C@@H](CCC4=C(O)C(=O)CC[C@]43C)[C@H]1CCC2=O,·,·,·,-5%,·,·
O=C1C(c2ccccc2)=[N+]([O-])c2ccccc21,·,1%,10µM*,·,26,?
Cc1ccc(N2CCN(CC(O)COc3cccc(C)c3)CC2)cc1 (stereo not drawn),·,-6%,-5%,·,-62*,-1%
Cc1ccc(-c2nn3c(=O)cc(CN4CCN(C(=O)/C=C/c5ccccc5)CC4)nc3s2)cc1,?,·,·,·,5,-21%
Cc1nc2c(OCc3ccc(C#N)cc3)cccn2c1N(C)C(=O)CCC1CCCC1,·,·,·,·,-8,22µM*
C=CCC1(CC=C)CCCN1C(=O)c1cc(COc2ccc(C)nc2)on1,·,1%,0.79µM*,·,-76*,?
C#Cc1ccc([C@H]2C=C(C(=O)OCC=C)O[C@@H](OCc3ccc(CO)cc3)C2)cc1,·,·,22%,·,6,-2%
CCOC(=O)c1cc2c(=O)n3ccccc3nc2n(Cc2ccco2)c1=NC(=O)c1ccc(C(C)(C)C)cc1,29%[46.1 µM],·,·,29%[46.1 µM],-2,?
CCc1ccccc1Nc1cc(C(=O)NCCc2ccccc2)c2ccccc2n1,-23%[46.1 µM],·,·,1%[46.1 µM],7,-10%
CCSC1=N/C(=C\c2ccc3c(c2)OCO3)C(=O)S1,5%,5%,12%,11%[46.1 µM],4,17%
COc1cccc2cc(-c3nc4ccc(C)cc4[nH]3)c(=O)oc12,20%[46.1 µM],·,·,·,46,45%
N#C/C(=C(/O)c1cccc(F)c1)c1nc2ccccc2s1,·,-3%,-14%,·,-70*,-3%
C=CCOC(=O)C1=C(C)OC(N)=C(C#N)[C@@]12C(=O)N(CN1CCOCC1)c1ccccc12,·,·,·,16%[46.1 µM],·,·
SMILES,Lassa entry inh,SARS PLP yeast,HCV inh,MARV entry inh,HCMV inh,FMDV inh
CCCOc1ccc(N2CC(C(=O)Nc3cccc(Cl)c3Cl)CC2=O)cc1 (stereo not drawn),-14%[46.1 µM],·,·,·,-88*,-3%
CCN(CC)CCNc1nc2c(c(=O)n(C)c(=O)n2C)n1C/C=C(/C)Cl,?,-1%,-3%,?,5,-9%
COc1ccc(-n2ncc3c(NC4CCCC4)ncnc32)cc1,-4%[46.1 µM],·,·,·,4,-33%
C=CCNc1nc(-c2ccc(Cl)cc2)cs1,11%,3%,?,-9%,13,13%
COc1ccc(C(=O)CN2CCN(CCN3C(=O)c4cccc5cccc(c45)C3=O)CC2)cc1,·,·,10µM*,·,-22,?
Cc1noc2nc(C(=O)O)nc(N3CCCCC3)c12,2%[46.1 µM],·,·,18%[46.1 µM],-16,-9%
NC(=O)COc1ccc(/C=C2\C(=O)ON=C2c2ccccc2)cc1,23%,4%,6%,?,3,25µM*
CC1=C(c2ccc(C)c(C)c2)S(=O)(=O)N(Cc2ccc(C(=O)NCc3cccc(C)c3)cc2)C1=O,·,·,·,?,-3,1%
CCOC(=O)c1c(NC(=O)c2cc(=O)c3ccc(C)cc3o2)sc(C)c1C,9%[46.1 µM],·,·,28%[46.1 µM],16,9%
CCCc1cc(NC(=O)CCl)n(-c2ccccc2)n1,?,0%,22µM*,?,?,?
Nc1cc(-c2ccc(OC(F)(F)F)cc2)nn1-c1ccc(Cl)c(Cl)c1,?,-5%,-1%,4%,-66*,-7%
Cn1c2ccsc2c2cnn(Cc3ccc(F)cc3)c(=O)c21,·,-4%,·,·,·,·
COc1ccc(Nc2nnc(-c3ccc(C)c(S(=O)(=O)N4CCOCC4)c3)c3ccccc23)cc1,?,·,·,·,-99*,5%
CN1C(=O)c2ccccc2N(C)C1c1ccc2c(c1)OCO2 (stereo not drawn),3%,9%,-10%,-3%,-8,0%
O=[N+]([O-])c1cccc(/C=N/Nc2nc(N3CCCCC3)nc(N3CCCCC3)n2)c1,11%[46.1 µM],-1%,5.6µM*,-3%[46.1 µM],-10,-28%
Cc1cc(C)cc(NS(=O)(=O)c2cnc(Cl)c(Cl)c2)c1,1%,-20%,11µM*,2%,-15,14%
CCCn1c(=O)c2sccc2n2c(CCCC(=O)N3CCN(c4ccc(OC)cc4)CC3)nnc12,13%[46.1 µM],·,·,·,?,-18%
NNC(=O)c1ccc(N2CCc3ccccc32)c([N+](=O)[O-])c1,-3%,-1%,-7%,?,16,?
COc1ccc(C=C(C(C)=O)C(C)=O)cc1OC,-14%,-20%,3%,-7%,25,28µM*
COc1cccc(/C=C/C(=O)OCC(=O)Nc2ccccc2Sc2ccccc2)c1,-6%[46.1 µM],17%,10%,-11%,-65*,-6%
FC(F)(F)c1cc(CO[C@@H]2CCCN[C@@H]2c2ccccc2)cc(C(F)(F)F)c1,·,·,3.5µM*,·,24,?
Cc1cccc(N2CCN(C(=O)c3cccc(-n4c(C)nc5cccnc54)c3)CC2)c1C,-13%[46.1 µM],·,·,·,?,?
COc1cccc(C(=O)Nc2nc(-c3nnn(-c4cccc(Cl)c4C)c3C)ns2)c1,3%[46.1 µM],·,·,·,-7,-19%
CCc1ccc(Sc2cc(C(=O)NCCCN3CCCC(C)C3)c3ccccc3n2)cc1 (stereo not drawn),?,·,·,·,-61*,5%

# Screening results as filed in PubChem BioAssay.
